Results reported in PubChem BioAssay (NCATS).
Records with an inconclusive call do not appear. Where a call stands in place of a potency, no number is given. Values without a mark were called inactive. Activity calls are given as the source filed them. The call rests on the fitted dose curve; in most records, active means well fitted curve in the direction sought with a large enough effect; inconclusive means small, poorly fitted or top-dose-only effect, or another doubt; inactive means no such curve, though single readings can be large; an effect the other way counts as inactive or inconclusive.

Legend:
MCC-13 = assay: qHTS assay to identify novel small-molecules to repurpose for Merkel cell carcinoma treatment (AID 1296009); details: MCC and control cell lines, CellTiter-Glo viability, 72 h; further: nearly all actives have a fitted effect of over 60% in size; further: potency means the concentration at half of the fitted maximal effect
How it was run: (§1)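 Luminescence from CellTiter-Glo, read 10 min after addition at room temperature, reported viability following a 72 hr, 37 degree celsius treatment with NPC or MIPE compounds in titration; values normalized to plate controls.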

MCC-26 = assay: as above; details: MCC and control cell lines, CellTiter-Glo viability, 72 h
How it was run: as §1

MKL-1 = assay: as above; details: MCC and control cell lines, CellTiter-Glo viability, 72 h
How it was run: as §1

MKL-2 = assay: as above; details: MCC and control cell lines, CellTiter-Glo viability, 72 h
How it was run: as §1

UISO = assay: as above; details: MCC and control cell lines, CellTiter-Glo viability, 72 h
How it was run: as §1

WaGa = assay: as above; details: MCC and control cell lines, CellTiter-Glo viability, 72 h
How it was run: as §1

HEK293T = assay: as above; details: MCC and control cell lines, CellTiter-Glo viability, 72 h; at 44.8 µM (top of the series) unless noted
How it was run: as §1

C33A = assay: Primary qHTS to identify gynecologic anti-cancer compounds using libraries of approved drugs and bioactive compounds (AID 1345084); details: Gynecologic cancer cell panel viability, ATPlite luminescence, 48 h; series mostly up to 57.5 µM; further: nearly all actives have a fitted effect of over 55% in size
How it was run: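 ATP-based viability (ATPlite), 1,000 cells/well, 16 h pre-incubation, 48 h compound at 37 C, 5% CO2, 15 min RT before read.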

HACAT = assay: qHTS assay to identify novel small-molecules to repurpose for Merkel cell carcinoma treatment (AID 1296009); details: MCC and control cell lines, CellTiter-Glo viability, 72 h; at 44.8 µM (top of the series) unless noted; further: nearly all actives have a fitted effect of over 60% in size; further: potency means the concentration at half of the fitted maximal effect
How it was run: as §1

NIH3T3 = assay: as above; details: MCC and control cell lines, CellTiter-Glo viability, 72 h; at 44.8 µM (top of the series) unless noted
How it was run: as §1

Question: Which Potency (MCC-13) does the source give for `C[CH2][Hg][S]c1ccccc1C(=O)O` here?
Answer: 15000 nM (active)

Question: And the Potency (MCC-26)?
Answer: 15000 nM (active)

Question: And the Potency (MKL-1)?
Answer: 2990 nM (active)

Question: And the Potency (MKL-2)?
Answer: 944 nM (active)

Question: And the Potency (UISO)?
Answer: 2990 nM (active)

Question: What about the Potency (WaGa) of the same compound?
Answer: 2660 nM (active)

Question: Which results are given for `CCN1C[C@]2(COC)[C@H](O)C[C@H](OC)[C@]34[C@@H]5C[C@]6(O)[C@H](OC(=O)c7ccccc7)[C@@H]5[C@@](O)([C@H]([C@H](OC)[C@H]23)[C@@H]14)[C@@H](O)[C@@H]6OC`?
Answer: outcome (HEK293T): inactive; Potency (C33A): inactive

Question: Which results are given for `CN1C(=O)c2ccccc2NC(=O)C1Cc1ccccc1` (stereo unspecified)?
Answer: outcome (HEK293T): inactive; Potency (C33A): inactive

Question: How did the outcome (HACAT) turn out when `CC(C)[C@@H](CN1CC[C@@](C)(c2cccc(O)c2)[C@@H](C)C1)NC(=O)[C@H]1Cc2ccc(O)cc2CN1` was run?
Answer: inactive

Question: And the Potency (C33A)?
Answer: inactive

Question: Which outcome (HEK293T) does the source give for `CN1C(=O)c2ccccc2NC(=O)[C@]12O[C@@H]2c1ccccc1` here?
Answer: inactive

Question: And the Potency (C33A)?
Answer: inactive

Question: For `C/C=C(\C)C(=O)OC1CC2C(CC=C3CC(OC4CC(OC)C(OC5CC(OC)C(OC6OC(C)C(OC7OC(CO)C(O)C(O)C7O)C(OC)C6O)C(C)O5)C(C)O4)CCC32C)C2(O)CCC(C(C)=O)C12C` (stereo unspecified), which outcome (HACAT) is on record?
Answer: inactive [at 9.27 µM]

Question: What about the activity change, negative = cytotoxicity (C33A) of the same compound?
Answer: 3.18% [at 11.6 µM]

Question: Which outcome (HACAT) does the source give for `COc1cc(C(=O)O[C@H]2[C@@H]3C=CO[C@@H](O[C@@H]4O[C@H](CO)[C@@H](O)[C@H](O)[C@H]4O)[C@@H]3[C@@]3(CO)O[C@@H]23)ccc1O` here?
Answer: inactive [at 17.4 µM]

Question: What about the Potency (C33A) of the same compound?
Answer: inactive

Question: For `C=C1[C@@H]2CC[C@@]3(C)[C@H](c4ccoc4)OC(=O)C[C@]13O[C@H]1CC(=O)C(C)(C)[C@H](C(OC(C)=O)C(=O)OC)[C@]12C` (stereo partly specified), which outcome (HACAT) is on record?
Answer: inactive [at 17.4 µM]

Question: And the Potency (C33A)?
Answer: inactive

Question: With `C[C@@]12C[C@@H](c3ccoc3)OC(=O)C1CC[C@]1(C)[C@H]2[C@H]2C=C[C@]1(O)C(=O)O2` (stereo partly specified) as the compound, how does the outcome (HEK293T) read?
Answer: inactive

Question: And the Potency (C33A)?
Answer: inactive

Question: Which outcome (HEK293T) does the source give for `CCCN1CCO[C@H]2c3cc(O)ccc3OC[C@@H]21` here?
Answer: inactive

Question: And the Potency (C33A)?
Answer: inactive

Question: For `C=C(C)[C@H]1O[C@H]2CC[C@@]3(C)[C@@](O)(CC[C@H]4[C@@H]5OC(C)(C)[C@H]6C[C@@H]7C(=C)Cc8c(Cl)cc9[nH]c(c5c9c8[C@@]76O)[C@@]43C)[C@]23O[C@@H]3[C@H]1O`, which outcome (HEK293T) is on record?
Answer: inactive [at 17.4 µM]

Question: And the Potency (C33A)?
Answer: inactive

Question: Which results are given for `CN[C@H]1[C@H](O)[C@H](O[C@@H]2[C@@H](O)[C@H](O[C@H]3O[C@H]([C@H](C)O)[C@@H](O)[C@H](O)[C@H]3N)[C@@H](N)C[C@H]2N)OC[C@@]1(C)O`?
Answer: outcome (HACAT): inactive; Potency (C33A): inactive

Question: `COC1=CC(=O)O[C@@H](/C=C/c2ccccc2)C1` was tested. Which outcome (HACAT) did it give?
Answer: inactive

Question: And the Potency (C33A)?
Answer: inactive

Question: What does the source list for `CC(C)=C1CC[C@]23CO[C@H](C2)[C@@](O)(C(=O)O)CCC13` (stereo partly specified)?
Answer: outcome (HEK293T): inactive; Potency (C33A): inactive

Question: Which outcome (HACAT) does the source give for `CC(C)(C)c1cc(C(C)(C)C)c2c(c1)C(O)(C(F)(F)F)C(=O)O2` (stereo unspecified) here?
Answer: inactive

Question: What about the Potency (C33A) of the same compound?
Answer: inactive

Question: How did the outcome (HEK293T) turn out when `CC(=O)O[C@H]1C[C@@H](OC(C)=O)C(C)(C)C2C[C@@H](O)[C@]3(C)C(CC[C@@]4(C)[C@H](C5=CC(=O)OC5O)C[C@H]5O[C@]543)[C@]21C` (stereo partly specified) was run?
Answer: inactive [at 17.4 µM]

Question: What about the outcome (NIH3T3) of the same compound?
Answer: inactive [at 17.4 µM]

Question: And the Potency (C33A)?
Answer: inactive

Question: How did the outcome (HACAT) turn out when `Cc1c(Cl)cccc1S(=O)(=O)Nc1nc(CC(=O)N2CCN(C)CC2)cs1` was run?
Answer: inactive

Question: And the Potency (C33A)?
Answer: inactive

Question: Which results are given for `CC1=C2C[C@H]3[C@@H](CC=C4C[C@@H](O)CC[C@@]43C)[C@@H]2CC[C@]12O[C@@H]1C[C@H](C)CN[C@H]1[C@H]2C`?
Answer: outcome (HEK293T): inactive; Potency (C33A): inactive
